Screening results deposited in PubChem BioAssay by National Center for Advancing Translational Sciences (NCATS).
nsP2pro primary – Primary qHTS for inhibitors of NSP2Pro chikungunya virus (CHIKV) | Polyprotein P1234 (Chikungunya virus (strain S27-African prototype)), Q8JUX6 | FRET peptide cleavage, nsP2pro, fluorescence 1 h | Potency, µM (top dose mostly 24.9 µM), for inactives: at the highest dose activity change, negative = inhibition, hits mostly inhibitors | 31,000 compounds, 1.1% hits | AID 1964107, 2024; calls by dose curve; note: nearly all actives have a fitted effect of over 60% in size
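FRET cleavage of 2.5 uM peptide 2 by 150 nM CHIKV protease domain at pH 8.0 (Tris, Tween 20). Compounds at 7 concentrations (up to 25 uM) preincubated 15 min. Fluorescence read after 1 h at room temperature.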
The depositor's hits bear a star; i = inactive; [ ] = another dose, or the depositor's remark. Many of the other results were omitted from the sample, so hits are more common in it than they were. % is set by controls: 0 for no effect and ±100 for the full control effect; potency is the fitted concentration of half-maximal effect.

SMILES | nsP2pro primary
O=C1[C@H]2CN(S(=O)(=O)c3ccc(F)cc3)CCN2C(=O)N1CCO | -4.9%[39.2 µM]
C[C@@H](O)[C@H]1C(=O)N2C(C(=O)O)=C(S[C@@H]3CN[C@H](C(=O)Nc4cccc(C(=O)O)c4)C3)[C@H](C)[C@H]12 | 108.5%
CCCCN1CCc2nc(N3CCN(C)CC3)ncc2C1 | 10µM*
C[C@@H]1O[C@@H](O[C@H]2[C@H](O)[C@@H](O[C@@H]3O[C@H](CO)[C@@H](O)[C@H](O[C@@H]4O[C@H](CO)[C@@H](O)[C@H](O)[C@H]4O)[C@H]3O)[C@H](O[C@H]3CC[C@@]4(C)C(=CC[C@@H]5C4CC[C@@]4(C)C5C[C@@H]5OC6(CC[C@@](C)(CO[C@@H]7O[C@H](CO)[C@@H](O)[C@H](O)[C@H]7O)O6)[C@@H](C)[C@@H]54)C3)O[C@@H]2CO)[C@H](O)[C@H](O)[C@H]1O (stereo partly specified) | 16.7%[5.1 µM]
O=C(COc1ccccc1)N[C@H]1CO[C@H]2[C@@H]1OC[C@@H]2Nc1nccc(-c2ccco2)n1 | 12.6µM*
N#Cc1ccc(-c2ccc(CNc3ccc(N4CCOCC4)cc3)cn2)cc1 | i
CCNC(=O)N[C@@H]1C=C[C@@H](c2c(C)nn(-c3ccc(C(F)(F)F)cc3)c2C)C1 | 11.2µM*
CC(=O)Nn1c(C)nc2sc3c(c2c1=O)CCNC3 | -8.6%
O=C(NCc1ccccc1)c1cc2sccc2n1Cc1ccc(F)cc1 | 7.1%
O=C1NS(=O)(=O)c2cc(Br)ccc21 | -1.6%
COCC1=C(C(=O)O)N2C(=O)[C@@H](NC(=O)/C(=N\OC)c3csc(N)n3)[C@H]2SC1 | -10.8%
CC(=O)c1cccc(NC(=O)c2c(C)nn(-c3ccc(F)cc3)c2-n2cccc2)c1 | 10µM*
CC(=O)Oc1ccccc1C(=O)O | -8.2%
C#CCN(C)Cc1nc(C2(O)CCN(C(=O)c3ccccc3F)CC2)cs1 | i
C=C1C/C(=C\C=C2/CCC[C@]3(C)[C@@H]([C@H](C)/C=C/C(C)C(C)C)CC[C@@H]23)[C@@H](O)C[C@@H]1O (stereo partly specified) | -6.7%
CCOc1ccc(CCNC(=O)c2cc3ccccc3n2Cc2ccccn2)cc1OCC | 7.94µM*
FC(F)(F)c1cccc(-c2ccc(CNc3nc(-c4ccccc4C(F)(F)F)nc4ccccc34)cc2)c1 | 3.0%
CC(O)(C(=O)O)C1CCC2(C)C1CCC1(C)C2CCC2C3(C)CCC(O)C(C)(COC4OC(CO)C(O)C(O)C4O)C3CCC21C (stereo unspecified) | -21.4%[10 µM]
Nc1nonc1-c1nc2cnccc2n1C1CC1 | -2.1%
O=c1[nH]c(-c2ccc(F)cc2)nc2c1CCN(S(=O)(=O)c1cccs1)C2 | 0.6%
OCc1ccc(-c2ccc3ncnc(N4CCOCC4)c3c2)o1 | 12.6µM*
COc1cc(OC)c(C(CC(=O)N2CC(C)CC(C)C2)c2ccc3c(c2)OCO3)c(OCC#N)c1 (stereo unspecified) | i
Cc1cc(C(=O)N2CCc3ncnc(N4CCOCC4)c3CC2)n(C)n1 | -3.2%
CN1CC(C(=O)NCc2cccs2)NC1=O (stereo unspecified) | -13.2%[39.2 µM]
CC=CC1C(C(=O)OCc2c(F)c(F)c(COC)c(F)c2F)C1(C)C (stereo unspecified) | 14.8%
SMILES | nsP2pro primary
O=[S+]([O-])(Nc1nccs1)c1ccc(NCc2cccc(Cl)c2)cc1 | 1.7%
COC(=O)C1=C(C)NC(C)=C(C(=O)OCC(C)=O)C1c1ccccc1[N+](=O)[O-] (stereo unspecified) | 12.4µM*
C/C=C(\C)C(=O)OC1C2(O)CC3=C4CC(=O)OC(c5ccoc5)C4(C)CCC3C(C)(C2=O)C(C(OC(C)=O)C(=O)OC)C1(C)C (stereo unspecified) | -16.2%[10 µM]
C=C1[C@@H]2CC[C@@]3(C)[C@H](c4ccoc4)OC(=O)C[C@]13O[C@H]1CC(=O)C(C)(C)[C@H](C(O)C(=O)OC)[C@]12C (stereo partly specified) | -18.1%[10 µM]
CC(=O)O[C@@H]1CC2C(/C=C(\C)C(=O)[C@@]3(O)C[C@@H](C)[C@H](OC(=O)c4ccccc4)C3/C=C/1C)C2(C)C (stereo partly specified) | 4.5%[10 µM]
O=C(Nc1ccc(S(=O)(=O)Nc2nccs2)cc1)c1cccc2ccccc12 | -8.1%
O=C(c1ccco1)n1nc(-c2ccccc2)nc1NCc1ccc(Cl)cc1 | -14.4%
Cc1ccc(C(=O)N2CCCCCCNC(=O)[C@@H]3C[C@@H](c4nc(Cc5ccccc5)no4)C[C@@H]32)s1 | 0.7%
Cn1c(=O)[nH]cc(CC(=O)N2C[C@H](C3CC3)[C@@H](N)C2)c1=O | -8.1%
O=C1Nc2ccccc2CN(CC2CCCC2)C12CCNC2 (stereo unspecified) | 12.6µM*
O=C(Nc1ccc(S(=O)(=O)Nc2ncccn2)cc1)c1cccc(Cl)c1 | -28.6%
Cc1nnc2n1C(C)CN(C(=O)CCn1cnc3ccccc3c1=O)C2 (stereo unspecified) | i
O=C(CCc1c[nH]c2ccccc12)NC1CCN(c2ccc(=O)[nH]n2)CC1 | -11.2%
CC12CCC3C(CCC4CC(O)CCC43C)C1CCC2=O (stereo unspecified) | -18.8%
CC1(C)CC(NC(=O)C(=O)Nc2ccc(Br)cc2)CC(C)(C)N1 | -5.3%
CC(=O)OCC1=C(C(=O)O)N2C(=O)[C@@H](NC(=O)CC#N)[C@H]2SC1 | -11.1%
CCOC(=O)N1CCc2c(sc(NCc3cccs3)c2C(=O)Nc2cc(OC)ccc2OC)C1 | 11.2µM*
Fc1cnc(-c2ccccc2C(F)F)nc1NCC1CCN(c2cnccn2)C1 (stereo unspecified) | -0.2%
O=C(NC1CCCN(CCn2nc3n(c2=O)CCCC3)C1)c1ccccc1Cl (stereo unspecified) | -3.8%
Fc1ccc(C(c2nnc(-c3ccccc3)o2)N2CCN(c3cccc(Cl)c3)CC2)cc1 (stereo unspecified) | 51.9%
COc1c2ccoc2cc2oc(CO[C@@H]3O[C@H](CO)[C@@H](O)[C@H](O)[C@H]3O)cc(=O)c12 | 17.6%
CC1CCC(=O)CC(SCC(O)C(=O)O)CCC(=O)O1 (stereo unspecified) | 11.1µM*
COc1ccc2c(=O)n(CC(=O)N(C)Cc3cc(C)no3)ccc2c1OC | -2.0%
COC1CC(O[C@H]2CC[C@@]3(C)C(=CC[C@]4(O)C3[C@H](O)[C@@H](O)[C@]3(C)[C@@H]([C@H](C)O)CC[C@@]34O)C2)OC(C)C1OC1CC(OC)C(OC2CC(OC)C(OC3OC(C)C(OC4OC(CO)C(O)C(O)C4O)C(OC)C3O)C(C)O2)C(C)O1 (stereo partly specified) | -5.3%[5.1 µM]
CC(=O)C=C=C1C(C)(C)CC(O)CC1(C)O[C@@H]1O[C@H](CO[C@H]2OC[C@](O)(CO)[C@H]2O)[C@@H](O)[C@H](O)[C@H]1O (stereo partly specified) | 85.5%[10 µM]
SMILES | nsP2pro primary
N#CC1=C2SCN(C3CCCCC3)CN2C(=O)CC1c1ccc(Cl)cc1 (stereo unspecified) | 72.1%
NCCc1c[nH]c2ccccc12 | -22.1%
Cc1ccc(CNc2cccc(N3CCCCC3)c2)cc1 | i
Cc1ccsc1CN1CCc2nc(N3CCN(c4ccccc4F)CC3)ncc2C1 | -20.3%
CCOc1ccc(C(c2c(O)cc(C)n(Cc3ccco3)c2=O)N2CCN(C)CC2)cc1 (stereo unspecified) | 12.6µM*
O=C1c2ccccc2NC(c2ccc(-c3ccc(Br)cc3)o2)N1O (stereo unspecified) | 12.6µM*
Cc1ccc(OCC(=O)N2CCN(CCc3ccncc3)CC2)cc1C | -15.9%
Cc1nc(-c2cn(C3CCCN(C(=O)C(C)Oc4ccccc4)C3)nn2)no1 (stereo unspecified) | i
CCN(CC)C(=O)[C@@H]1CCC[C@@H](NC(=O)c2ccc(Cl)cc2)CN(C)C(=O)C1 | -6.7%[39.2 µM]
Cc1cccc(C(=O)Nc2ccc3ncnc(N4CCCCC4)c3c2)c1 | 33.7%
O=C(NCc1nnc(-c2cc3ccccc3[nH]2)s1)c1ccccc1 | -0.6%
COc1ccc(Oc2c(Cl)cnn(-c3cc(C)cc(C)c3)c2=O)cc1 | -0.1%
